Screening data from PubChem.
SMN2 splice enh = enhancers of SMN2 splice variant expression | HEK293 SMN2-luciferase splicing reporter, luminescence, 30-36 h | Potency, µM (series often up to 46.1 µM), without a hit: at the highest dose activity change, positive = activation, actives largely listed as activators | hit rate 2.8% among 210,000 | AID 1458; also: % of control where 0% means no effect; nearly all actives have a fitted effect of over 55% in size
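qHTS luciferase splicing reporter: luminescence rises when SMN2 exon 7 is included in transfected HEK293 cells. Compound exposure lasted 30-36 h at 37C, with 4.5 mM final sodium butyrate as control, followed by a ONE-Glo read.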
Rab9 prom act = activates the Rab9 promoter; Huh7 Rab9 promoter-luciferase reporter, luminescence, 24 h; Potency, µM (highest dose often 9.22 µM), without a hit: top-dose activation, negative = inhibition, actives largely listed as activators; hit rate 2.8% among 320,000; AID 485297; also: % of control where 0% means no effect; nearly all actives have a fitted effect of over 60% in size
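Quantitative HTS format; Huh7 Rab9-luciferase reporter cells (1500/well) receive compound 2 h post-plating, incubate 24 h at 37 °C, then get luciferase reagent for 10 min before luminescence reading.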
NPC1 promoter act = NPC1 promoter activation | Potency, µM (titrated, usually from 9.22 µM), for inactives: at the top dose activation, actives largely listed as activators | hit rate 2.4% among 320,000 | Huh7 NPC1 promoter luciferase reporter, 24 h | AID 485313; also: % of control where 0% means no effect; nearly all actives have a fitted effect of over 60% in size
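Stable NPC1-promoter luciferase Huh7 line; cpd (DMSO) 24 h, 37 °C, 5% CO2; Amplite luciferase reagent 10 min RT; luminescence readout. qHTS format.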
FLuc counter = firefly luciferase modulation, counter-screen for miR-21 project. Potency, µM (series often up to 57.5 µM), inactives show at the highest dose activity change, negative = inhibition, usual class: inhibitors. P08659. purified FLuc, Km substrates, luminescence inhibition. hit rate 6.9% among 360,000;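 also: plate controls were vehicle for no effect and reference inhibitor for full effect; nearly all actives have a fitted effect of over 55% in size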
Target sequence (P08659 whole entry, looked up): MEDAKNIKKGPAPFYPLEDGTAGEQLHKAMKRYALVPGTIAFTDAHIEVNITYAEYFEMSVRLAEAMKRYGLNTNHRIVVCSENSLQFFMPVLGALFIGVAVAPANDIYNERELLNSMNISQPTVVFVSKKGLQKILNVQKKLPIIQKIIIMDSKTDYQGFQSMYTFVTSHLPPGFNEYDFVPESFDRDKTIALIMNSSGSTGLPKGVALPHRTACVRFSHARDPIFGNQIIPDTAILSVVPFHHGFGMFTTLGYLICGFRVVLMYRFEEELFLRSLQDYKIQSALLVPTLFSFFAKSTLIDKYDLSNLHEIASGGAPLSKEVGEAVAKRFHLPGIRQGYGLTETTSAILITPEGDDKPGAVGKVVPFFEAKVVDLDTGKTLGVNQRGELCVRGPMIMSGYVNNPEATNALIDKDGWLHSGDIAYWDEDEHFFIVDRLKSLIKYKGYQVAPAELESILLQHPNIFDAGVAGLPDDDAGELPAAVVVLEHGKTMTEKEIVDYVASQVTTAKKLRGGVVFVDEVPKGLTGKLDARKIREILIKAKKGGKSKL
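Biochemical qHTS of compounds, final roughly 60 µM downward over six points, against 10 nM purified firefly luciferase using Km concentrations of substrates (10 uM D-luciferin, 10 uM ATP) in Tris acetate pH 7.5 buffer; luminescence output.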
ELG1 genotox = inducers of genotoxicity in HEK293T ELG1-luciferase cells. HEK293T ELG1-luciferase reporter, luminescence, 16 h. Potency, µM (top dose mostly 46 µM), without a hit: at the top dose activity change, positive = activation, actives largely listed as activators. hit rate 1.3% among 330,000. AID 504466; also: % of control where 0% means no effect; nearly all actives have a fitted effect of over 60% in size
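HEK293T cells expressing luciferase-tagged ELG1 were exposed to compound or DMSO vehicle for 16 hr at 37 °C and 5% CO2. Luciferase activity was then measured with ONE-Glo after 30 min at room temperature.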
Starred values were filed as active, the others as inactive; ? = inconclusive; nt = no result given; [ ] = remark or other dose. The list is not random: actives were taken first. Their share in the collection is about 7.4%. Calls follow the shape of the dose curve; as a rule, active = well fitted curve in the direction sought with a large enough effect; inconclusive = small, poorly fitted or top-dose-only effect, or another doubt; inactive = no such curve, though single readings can be large; an effect the other way counts as inactive or inconclusive. Potency is read from the fitted curve at half-maximal effect.

SMILES	SMN2 splice enh	Rab9 prom act	NPC1 promoter act	FLuc counter	ELG1 genotox
CC(Sc1nnc2n1CCCCC2)C(=O)Nc1cccc(S(=O)(=O)N2CCOCC2)c1 (stereo not drawn)	nt	-6%	-1%	3%	-5%
Cc1ccc(C(=O)c2cnc3cc4c(cc3c2S(=O)(=O)c2ccccc2)OCCO4)cc1	-85%	13%	14%	1.7µM*	11%
COc1ccc(C2=NN(CN3C(=O)C(=O)c4ccccc43)C(c3ccc(OC)cc3)C2)cc1 (stereo not drawn)	10µM*	3.5µM*	?	?	?
Cc1nn(CC(=O)c2ccccc2)c(=O)c2nn(-c3ccccc3F)c(C)c12	-12%	2%	-1%	-1%	0%
Cc1cc(C)n(-c2nc3c(c(=O)[nH]c(=O)n3C)n2Cc2ccccc2)n1	-6%	4%	0%	-1%	3%
CCn1c(CCNC(=O)c2cccs2)nnc1SCC(=O)NC1CCCCC1	-13%	-7%	-1%	-15%	1%
Cc1ccc2occ(CC(=O)N(Cc3ccc(C(C)C)cc3)C3CCS(=O)(=O)C3)c2c1 (stereo not drawn)	0%	nt	nt	3%	nt
COC(=O)C1=C(CSc2nnnn2C)NC(=O)NC1c1cc(C)ccc1C (stereo not drawn)	25µM*	0%	-4%	3%	-1%
O=C(O)c1ccc(NC(=O)c2ccccc2NC(=O)c2ccccc2Br)cc1	nt	1%	0%	17µM*	5%
Fc1ccc(COc2ccc(-c3nnco3)cc2)c(Cl)c1	nt	?	25%	?	25%
COc1ccc(/C=C/c2nc3cc(-c4ccccc4)ccc3o2)cc1O	-91%	5%	1%	9.5µM*	-1%
c1cc(CNc2ccc3c(c2)OCCO3)ccn1	11%	1%	0%	?	18µM*
CCCN(CC(=O)Nc1ccccc1C)C(=O)c1ccc2c(c1)S(=O)(=O)N=C1CCCCCN12	nt	7%	-2%	-1%	1%
CCOC(=O)/C(C#N)=C/c1ccc(-c2ccc(C)cc2)o1	10%	nt	nt	3.8µM*	nt
O=C(CN1N=C(c2ccc(Cl)cc2)CCC1=O)NCc1ccc(F)cc1	nt	nt	nt	-17%	nt
CC(C)(C)c1nc2scc(-c3ccc(Cl)cc3)c2c(=O)o1	19%	-1%	-1%	1%	-4%
CCc1ccc2oc(-c3cc(N=Cc4cccc(OC)c4O)ccc3O)nc2c1	14µM*	4µM*	4.5µM*	0.43µM*	?
CN(c1ccccc1)c1ccc(/C=C/[N+](=O)[O-])cc1	-84%	17%	9%	11µM*	-6%
COC(=O)c1ccc(NC(=S)N2CCCC2)cc1	11%	-3%	0%	4%	-8%
O=C(CSc1ccsc1[N+](=O)[O-])NCCc1ccc(Cl)cc1	-13%	-8%	2%	-1%	0%
C=CCn1cc(/C=N/Nc2nc3ccccc3[nH]2)c2ccccc21	30%	-6%	1%	5.4µM*	10%
CCN(CC)CCn1c2c(c(SCC(=O)Nc3cccc(C(F)(F)F)c3)nc1=O)CCC2	nt	nt	nt	-5%	nt
CCOc1ccccc1N1CCN(C(=O)NCc2ccc(C)cc2)CC1	nt	0%	0%	-1%	-1%
Cc1ccc2nc(Cc3ccc(N)cc3)[nH]c2c1	5%	1%	14%	?	7%
COC(=O)Cn1ncn2c(cc3oc(C)cc32)c1=O	?	2.5µM*	?	15µM*	?
SMILES	SMN2 splice enh	Rab9 prom act	NPC1 promoter act	FLuc counter	ELG1 genotox
CCc1ccc(NC(=S)NCc2cccnc2)cc1	nt	11%	-1%	-14%	-1%
Cc1ccc(C)c(CNS(=O)(=O)c2c(C(=O)N3CCCC3)c(C)n(C)c2C)c1	nt	-5%	-1%	1%	-1%[9.26 µM]
Cc1nc2ccccn2c1C(=O)N/N=C/c1ccc2c(c1)OCO2	?	21%	15%	12µM*	?
COC(=O)c1cc(-c2ccc(C)o2)nc2ccccc12	4%	1%	4%	11µM*	0%
CCNS(=O)(=O)c1ccc(Br)c(C(=O)OC(C)C(=O)NCC2CCCCC2)c1 (stereo not drawn)	nt	-3%	-3%	5%	2%
CN(C)c1ccc(NC(=O)c2sc(SCC(=O)Nc3nccs3)nc2N)cc1	69%	?	25%	1.9µM*	?
